D3 antag – blocks the human D3 dopamine receptor; P35462; D3R cells, DiscoveRx beta-arrestin luminescence, antagonist mode; stronger effect = lower value; max response, negative = inhibition, %; hit rate 2.5% among 360,000; AID 652054; in the data active = max response below about -50%; inconclusive = no clear call, values can overlap the other calls
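Cells plated overnight at 1500 cells/well, then exposed to library compounds with dopamine controls for 90 minutes at 37 degrees C. DiscoveRx reagent added for 30–60 minutes at room temperature; luminescence read, quantitative HTS format.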
D3 ag – activates the human D3 dopamine receptor. P35462. D3R DiscoveRx beta-arrestin cells, luminescence, 90 min. max activation, %. hit rate 0.58% among 410,000; in the data active = max activation above about 30%
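Agonist mode: compounds and dopamine controls were applied to plated cells for 90 min at 37 degrees C after an overnight attachment at 1500 cells/well. Luminescent read-out followed 30 - 60 minutes at room temperature with DiscoveRx detection reagent.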
Giardia killer – kills Giardia lamblia; hit rate 0.15% among 340,000; Giardia lamblia trophozoite viability; activity change, % at 7.66 µM, hits read low; in the data active = activity change below about -80%; inconclusive = between about -30% and that limit;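 also: parasites exposed to compound for two days anaerobically before the ATP read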
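Giardia trophozoites, 100 cells per well, were exposed to compounds for 48 hrs at 37 deg C under anaerobic conditions; viability was then read as ATP content by bioluminescence after 15-30 min at room temperature.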
B2AR arrestin – agonists driving beta-arrestin recruitment to human beta2-adrenergic receptor; P07550; beta-arrestin recruitment to beta2AR, cell-based reporter; Potency, µM (series often up to 46.1 µM), hits mostly activators; hit rate 0.02% among 330,000; AID 492947; active = well fitted activation curve with a large enough effect; inconclusive = small, poorly fitted or top-dose-only effect; also: nearly all actives have a fitted effect of over 65% in size
Target sequence (P07550 whole entry, looked up): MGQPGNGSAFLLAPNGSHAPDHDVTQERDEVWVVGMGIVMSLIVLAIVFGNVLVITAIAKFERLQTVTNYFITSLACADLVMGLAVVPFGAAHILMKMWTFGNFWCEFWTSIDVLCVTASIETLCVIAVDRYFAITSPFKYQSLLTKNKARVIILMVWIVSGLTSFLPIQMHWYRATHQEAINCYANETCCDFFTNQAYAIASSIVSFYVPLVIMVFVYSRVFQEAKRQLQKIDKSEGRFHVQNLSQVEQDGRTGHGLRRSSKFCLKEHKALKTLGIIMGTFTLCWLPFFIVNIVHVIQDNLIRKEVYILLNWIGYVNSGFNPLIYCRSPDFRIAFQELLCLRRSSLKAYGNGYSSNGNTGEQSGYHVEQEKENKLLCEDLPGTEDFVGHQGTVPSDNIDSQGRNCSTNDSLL
Of the large screens only hits and unclear results are named; the others gave an inactive call. A selection: hits, their analogues and other compounds. The true share with any hit is near 2.8%.

Cc1ccc(Cl)cc1N1CCN(CCNC(=O)Nc2ccccc2Cl)CC1	none (no result: D3 antag, Giardia killer, B2AR arrestin)
CC(C)Sc1ncc(Cl)c(C(=O)N(Cc2ccc(N(C)C)cc2)C2CCS(=O)(=O)C2)n1 (stereo unspecified)	none (no result: D3 antag, Giardia killer, B2AR arrestin)
CCCCc1ccc(NC(=O)Cn2cnc3c(oc4ccccc43)c2=O)cc1	none (no result: D3 antag, Giardia killer, B2AR arrestin)
O=S(=O)(c1ccc(F)c(F)c1)N1CCN(Cc2ccc3c(c2)OCO3)CC1	none
O=C(O)c1cc(=O)[nH]c(=O)[nH]1	none (no result: D3 antag, Giardia killer, B2AR arrestin)
O=C(c1ccc2c(c1)OCO2)C1CCCN(Cc2ccc3cccc(F)c3n2)C1 (stereo unspecified)	none
CCCCn1nc2cc(C(=O)NCCc3cccs3)ccc2c1OCC	none
CCCN1CNc2c(c(=O)[nH]c(=S)n2CCc2ccc(C)cc2)C1	none (no result: D3 antag, D3 ag, B2AR arrestin)
Cc1ccc(C(=O)NCCN2C3=NC[C@H](C)N3C[C@H]2Cc2ccc(O)cc2)cc1Br	D3 antag -58
O=C(Nc1cccc(CNCCc2c[nH]c3ccccc23)c1)c1ccccc1Cl	D3 antag -96
COC(=O)C[C@](O)(CCCC(C)(C)O)C(=O)O[C@@H]1C(OC)=CC23CCCN2CCc2cc4c(cc2[C@H]13)OCO4 (stereo partly specified)	none (no result: D3 antag, Giardia killer, B2AR arrestin)
COc1ccc(C)cc1NC(=O)c1ccc(CN2CCc3ccccc3C2)cc1	D3 antag -69
O=C(Nc1ccccc1)N1CCC(n2c(=O)[nH]c3ccccc32)CC1	none
COc1ccc(C(O)(C(C)C)C(CN2CCOCC2)c2ccccc2)cc1 (stereo unspecified)	none
CN1CCc2c(sc3c2C(=O)NC(c2ccccc2)N3)C1 (stereo unspecified)	none
Cc1ccc(OCCN2CCN(c3ncnc4sc(C)c(C)c34)CC2)cc1	D3 ag 33
COC(=O)/C=C1/S/C(=N/NC(=O)c2ccccc2)NC1=O	none
COc1ccc(S(=O)(=O)Nc2ccc(NC(C)=O)cc2)cc1Cl	none
NNc1nc2c(-c3cccc(C(F)(F)F)c3)nnn2c2ccccc12	D3 ag 32
O=S(=O)(c1nccs1)N1CCN(c2nc(-c3cccs3)nc3ccccc23)CC1	none (no result: D3 antag, D3 ag, B2AR arrestin)
COc1ccc(C(=O)NCCSCc2ccc(Cl)cc2)cc1OC	none
Cc1ccc(CNC(=O)c2[nH]c(C(F)(F)F)nc2-c2ccccc2)cc1	none (no result: Giardia killer, B2AR arrestin)
C#CCOCCOCCOCCNc1nc(N2CCN(C(=O)CCCCCCCCCCNC(=O)[C@H]([C@@H](C)CC)n3cc(CCCCCN)nn3)CC2)nc(N2CCN(C(=O)CCCCCCCCCCNC(=O)[C@H](CCCCN)n3cc(CCCC(=O)O)nn3)CC2)n1	D3 ag 42
Cc1ccccc1-n1c(=O)c2c3c(sc2n2cnnc12)CCCC3	none (no result: D3 antag, Giardia killer, B2AR arrestin)
CC(C)(C)NC(=O)c1ccc(Sc2ccccc2)c([N+](=O)[O-])c1	D3 antag -50
COc1cc(OC)c2c(-c3ccccc3)cc(=O)oc2c1C(CC(=O)N1CCN(c2ccccc2)CC1)c1ccc(N(C)C)cc1 (stereo unspecified)	D3 antag inconclusive
COc1ccccc1N1CCN(CCC(=O)Nc2ccc3c(c2)OCO3)CC1	D3 antag -90
COc1cc(OC)c(OC)cc1CN1CCCC(C(=O)c2sccc2C)C1 (stereo unspecified)	D3 antag -93.0
Cc1ccc(N=Cc2cc(Cc3ccccc3Cl)cc([N+](=O)[O-])c2O)c(O)c1	D3 antag -74
CCc1nc2ccc(C(=O)NC3CCN(Cc4ccccc4)CC3)cn2c1N(CC)Cc1cccc(Br)c1	D3 antag -78 (no result: Giardia killer, B2AR arrestin)
Cn1ccnc1/C(=N\NC(=O)c1ccccc1)c1cccc([N+](=O)[O-])c1	none
COc1ccccc1NC1=NCC(=O)N1Cc1ccccc1	none
CCOc1ccccc1CN1CCN(S(=O)(=O)CC)CC1	D3 antag -51
Cc1onc(-c2ccccc2)c1C(=O)Nc1nc(-c2cc(F)ccc2F)cs1	none
Cc1ccn2c(NCc3ccco3)c(-c3ccccc3)nc2c1	none (no result: D3 antag, D3 ag, B2AR arrestin)
CN1CCN(c2nc(N3CCN(CCO)CC3)nc3ccccc23)CC1	none
COc1cc(/C=N/N=C2/C(=O)Nc3ccccc32)cc(OC)c1O	D3 antag -83.7
O=C(c1ccc(=O)oc1)N1CCCc2ccccc21	D3 antag -63
CC(=O)Oc1ccc2cc(-c3nc4c(s3)CCc3ccccc3-4)c(=O)oc2c1	none (no result: D3 antag, D3 ag, B2AR arrestin)
COc1ccccc1CNC(=O)COCc1cc(-c2cccs2)on1	none (no result: D3 antag, Giardia killer, B2AR arrestin)
COC/C=C/C1=CC2=CC(=O)C(C)(OC(=O)c3cnc4ccccc4n3)C(=O)C2=CN1Cc1ccccc1 (stereo unspecified)	D3 antag -65
FC(F)(F)c1cccc(N2CCN(CC3CC4C=CC3C4)CC2)c1 (stereo unspecified)	D3 antag -72
CCOc1ccccc1N1CCN(CC(O)COCc2cccs2)CC1 (stereo unspecified)	D3 antag -85

Compound activity (PubChem)
